# Tests used:
# Conditions in all cases: concentration: 1 μM, replicates: in singlicate; n = 1
# SNARK = system: T1, SNARK
# T1 construct: gene NUAK2
# SNRK = system: SNRK
# SRC = system: SRC
# SRMS = system: SRMS
# SRPK1 = system: SRPK1
# SRPK2 = system: SRPK2
# SRPK3 = system: SRPK3
# STK16 = system: STK16
# STK33 = system: STK33
# STK35 = system: STK35
# 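Note: KINOMEscan kinase panel screen.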
Structure (SMILES),%Inh (SNARK) [%],%Inh (SNRK) [%],%Inh (SRC) [%],%Inh (SRMS) [%],%Inh (SRPK1) [%],%Inh (SRPK2) [%],%Inh (SRPK3) [%],%Inh (STK16) [%],%Inh (STK33) [%],%Inh (STK35) [%]
Oc1cc(Nc2ccnc3cc(I)ccc23)ccc1F [GW552771],0,0,67,0,21,0,9,0,0,5
C[C@@H]1CC[C@@H](C(=O)Nc2ccccc2)CN1c1cc(-c2ccc3c(N)n[nH]c3c2)nc(N)n1 [GSK2286062],11,0,0,0,25,33,0,8,0,0
COc1ccc(Nc2nccc(NCCNC(=O)c3cc4ccccc4s3)n2)cc1 [GSK1379896],0,2,9,0,32,0,3,13,0,0
O=C(Nc1cccc(-c2nn3ccccc3c2-c2ccnc(Nc3cccc(C(F)(F)F)c3)n2)c1)c1c(F)cccc1F [GSK292658],9,15,15,22,12,0,17,0,4,20
COc1cccc(NC(=O)NC2CCN(c3ccnc(Nc4cc(OC)c(OC)c(OC)c4)n3)C2)c1 (stereo not shown) [GSK1379763],33,0,10,0,61,0,0,77,0,3
COc1cc(Nc2ncc3c(C)nc(-c4cc5ccccc5[nH]4)n3n2)cc(OC)c1OC [GW869516],9,0,90.1,13,9,6,19,86,10,0
NCCCC(NC(=O)c1cc(Br)c(-c2ccnc3[nH]ccc23)s1)c1ccccc1.O=C(O)C(F)(F)F.O=C(O)C(F)(F)F (stereo not shown) [GSK1287544],88,6,0,0,70,12,57,60,91.5,0
O=C(Nc1n[nH]c2cc(-c3ccoc3)ccc12)C1CC1 [SB-738481],25,0,0,19,48,0,37,21,0,5
COC(=O)Nc1nc2ccc(Oc3ccc(NC(=O)Nc4cc(C(F)(F)F)ccc4F)cc3)cc2n1C.Cl [GW692089],17,0,0,0,26,57,5,0,30,0
Cc1cccc(NC(=O)Nc2ccc(Oc3ncnc4ccn(C)c34)cc2)c1,0,0,0,0,11,0,0,0,0,0

# Source: publication PMC5540273 (PLoS ONE, 2017)
